# Data reported in PubChem BioAssay.
# Potency and affinity values are given separately. Records with an inconclusive call do not appear. Calls of active or inactive are those of the source. The rule behind the calls is not given here.
# Assay: non-specific cell cytotoxicity, dose response, cytotoxicity control for PAX8 inhibitor project, plate reader, dry powder samples (AID 743021)
# Conditions: cell line, non-specific cytotoxicity counter-screen; series mostly up to 35 µM; activity change, negative = cytotoxicity: at the top concentration
row,SMILES,"activity change, negative = cytotoxicity"
1,C[C@@H]1CCCCO[C@@H](CN(C)S(=O)(=O)c2ccc(Cl)cc2)[C@H](C)CN([C@@H](C)CO)C(=O)c2cc(NS(=O)(=O)c3ccc(Cl)cc3)ccc2O1,-7.03% (inactive)
2,C[C@H](CO)N1C[C@H](C)[C@@H](CN(C)Cc2ccc(Oc3ccccc3)cc2)OCc2ccccc2-c2c(n(C)c3ccccc23)C1=O,-15.5% (inactive)
3,C[C@@H]1CN([C@@H](C)CO)C(=O)c2cc(NC(=O)Nc3ccc4c(c3)OCO4)ccc2O[C@@H]1CN(C)C(=O)Nc1ccc(C(F)(F)F)cc1,-15.1% (inactive)
4,C[C@@H]1CN([C@@H](C)CO)C(=O)c2cc(NS(=O)(=O)c3ccccc3)ccc2O[C@@H](C)CCCCO[C@@H]1CN(C)Cc1ccc(C(F)(F)F)cc1,-26.8% (inactive)
5,C[C@@H]1CN([C@@H](C)CO)C(=O)Cc2cc(NC(=O)Nc3ccc(C(F)(F)F)cc3)ccc2O[C@H]1CN(C)S(=O)(=O)c1ccc(F)cc1,-23.8% (inactive)
6,C[C@@H]1CCCCO[C@H](CN(C)Cc2ccc(C(F)(F)F)cc2)[C@H](C)CN([C@H](C)CO)C(=O)c2cc(NC(=O)Nc3ccc(F)cc3)ccc2O1,-6.59% (inactive)
7,CN1c2ccc(C#Cc3cccnc3)cc2[C@@H]2[C@@H](CCN2C(=O)Cc2cccnc2)[C@@H]1CO,-21% (inactive)
8,COc1ccc(NC(=O)Nc2ccc3c(c2)C(=O)N([C@@H](C)CO)C[C@@H](C)[C@@H](CN(C)Cc2ccc(C(F)(F)F)cc2)OCCCC[C@@H](C)O3)cc1,-11.8% (inactive)
9,O=C(Nc1ccc(C(F)(F)F)cc1)N1C[C@@H]2N[C@H](C1)C2c1ccc(-c2ccccc2)cc1 (some centres undefined),18.3% [at 16 µM] (inactive)
